Inconclusive results are not listed. Calls of active or inactive are those of the source. Calls come from the whole dose curve; as a rule, active = well fitted inhibition curve with a large enough effect; inconclusive = small, poorly fitted or top-dose-only effect, or effect the other way; inactive = flat fitted curve, though single readings scatter.
These molecules were tested against Lysosomal acid glucosylceramidase (Homo sapiens) (UniProt P04062) (assay: qHTS Assay for Inhibitors and Activators of N370S glucocerebrosidase as a Potential Chaperone Treatment of Gaucher Disease: Activity in Non-Mutant Spleen Homogenate Using a Red Fluorescent Substrate). Conditions: red fluorogenic substrate GCase activity; series mostly up to 50.2 µM; activity change, negative = inhibition: at the top concentration.
Lysosomal acid glucosylceramidase (Homo sapiens), sequence (P04062 whole entry, looked up): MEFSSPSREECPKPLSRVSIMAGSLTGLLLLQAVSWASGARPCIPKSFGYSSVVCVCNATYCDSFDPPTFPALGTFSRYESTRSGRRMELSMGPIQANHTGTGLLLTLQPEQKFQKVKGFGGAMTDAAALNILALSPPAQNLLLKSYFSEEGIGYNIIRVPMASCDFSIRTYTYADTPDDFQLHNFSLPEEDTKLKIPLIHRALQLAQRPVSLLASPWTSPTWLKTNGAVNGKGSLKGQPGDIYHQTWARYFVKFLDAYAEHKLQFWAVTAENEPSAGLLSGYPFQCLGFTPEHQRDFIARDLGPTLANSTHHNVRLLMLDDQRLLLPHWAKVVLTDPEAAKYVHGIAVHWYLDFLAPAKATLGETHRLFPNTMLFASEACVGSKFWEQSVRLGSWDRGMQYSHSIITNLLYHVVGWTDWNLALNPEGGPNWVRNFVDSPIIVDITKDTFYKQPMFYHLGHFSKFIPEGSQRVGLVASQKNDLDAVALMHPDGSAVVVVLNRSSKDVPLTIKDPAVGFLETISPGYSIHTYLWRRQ
Excerpt: NIH Chemical Genomics Center [NCGC]
NIH Molecular Libraries Probe Production Centers Network [MLPCN]
Assay Submitter (PI): Wei Zheng
Glucocerebrosidase (GC) catalyzes the hydrolysis of beta-glucocerebroside to glucose and ceramide in lysosomes. Mutations in the glucocerebrosidase gene result in Gaucher disease, an autosomal recessive lysosomal storage disorder. Many of the mutations encountered in patients with Gaucher disease are missense alterations that may cause misfolding, decreased stability and/or mistrafficking of this lysosomal protein. […] These inhibitors include iminosugar analogs and three non-iminosugar inhibitors identified from a previous HTS of 62,000 compounds with the wild type recombinant enzyme. However, the enhancement of enzyme activity by the chaperone action of an enzyme inhibitor must be balanced against the direct inhibition of the enzyme. An enzyme activator could also function as a chaperone by binding to the enzyme and helping to correct its misfolding and mistrafficking. While activators for GC have not yet been identified, they may have better therapeutic potential than inhibitors. Therefore the discovery and development of chemical activators may provide a new strategy for the chaperone therapy.
We have optimized a new assay using N370S mutant GC derived from the spleen of a Gaucher patient. […] In addition, the MLPCN compound library has expanded, which increases the chance of finding new and better probes.
This confirmation assay tests for compound activity in spleen homogenate containing wildtype enzyme using an alternate resorufin-based substrate.
NCGC Assay Protocol Summary:
This is a fluorogenic enzyme assay with resorufin-beta-D-glucopyranoside as the substrate and wildtype glucocerebrosidase from human spleen homogenate as the enzyme preparation. Upon the hydrolysis of this fluorogenic substrate, the resulting product, […] which can be detected by a standard fluorescence plate reader. Data were normalized to the controls for basal activity (without enzyme) and 100% activity (with enzyme). The AC50 values were determined from concentration-response data modeled with the standard Hill equation.
Assay buffer: 50 mM citric acid (titrated with potassium phosphate to pH 5.0), 100 mM potassium chloride, 10 mM sodium chloride, 1 mM magnesium chloride, 0.01% Tween-20.
1536-well assay protocol:
(1) Add 2 ul/well of spleen homogenate (27 ug final)
(2) Add 23 nL compounds in DMSO solution. The final titration was 0.5 nM to 58 uM.
(3) Add 2 ul of substrate (1 mM final)
(4) Incubate at 37C for 40 min.
(5) Add 2 ul stop solution (1M NaOH and 1M Glycine mixture, pH 10)
(6) Detect the assay plate in a ViewLux plate reader (PerkinElmer) with Ex=365 nm and Em=440nm.
Keywords: Glucocerebrosidase, beta-glucosidase, Gaucher Disease, pharmacological chaperone, chaperone therapy, high throughput screening, glucocerebrosidase inhibitor, MLSMR, MLSCN, NIH Roadmap, qHTS and NCGC

| SMILES | Potency | activity change, negative = inhibition |
| --- | --- | --- |
| Cc1cc(N2CCN(c3ncccn3)CC2)nc2ccc(NC(=O)C3CCC(C)CC3)cc12 (stereo not given) | 11200 nM (active) | – |
| O=S(=O)(c1ccccc1C(F)(F)F)N1CCN(c2nc(-c3cccs3)nc3ccccc23)CC1 | 224 nM (active) | – |
| Cc1ccc(Cl)cc1NC(=O)c1ccccc1OCC(=O)Nc1ccc(Cl)cc1 | – | 27.3% (inactive) |
| CCOC(=O)c1ccc(S(=O)(=O)N2CCN(c3nc(-c4cccs4)nc4ccccc34)CC2)cc1 | 794 nM (active) | – |
| COc1ccc(Nc2nc(-c3cccs3)nc3ccccc23)cc1 | 1410 nM (active) | – |
| O=C(Nc1cnn(Cc2ccc(F)cc2)c1)c1cnn2c(C(F)F)cc(-c3ccccc3)nc12 | – | 23.4% (inactive) |
| CN(c1ccc(C(=O)Nc2nccs2)cc1)S(=O)(=O)c1ccccc1 | 35500 nM (active) | – |
| CCCC1CCC(C(=O)Nc2ccc3nc(N4CCOCC4)cc(C)c3c2)CC1 (stereo not given) | 447 nM (active) | – |
| O=S(=O)(c1ccc(Cl)cc1)N1CCN(c2nc(-c3ccc(Cl)cc3)nc3ccccc23)CC1 | – | 13.2% (inactive) |
| O=S(=O)(c1cccc(C(F)(F)F)c1)N1CCN(c2nc(-c3cccs3)nc3ccccc23)CC1 | 794 nM (active) | – |
| Cc1cccc(Nc2nc(NCCO)nc(N3CCCC3)n2)c1 | – | -18.3% (inactive) |
| O=S(=O)(c1ccc(OC(F)(F)F)cc1)N1CCN(c2nc(-c3cccs3)nc3ccccc23)CC1 | 3980 nM (active) | – |
| O=S(=O)(c1ccccc1)N1CCN(c2nc(-c3cccs3)nc3ccccc23)CC1 | 316 nM (active) | – |
| O=S(=O)(c1ccc2ccccc2c1)N1CCN(c2nc(-c3cccs3)nc3ccccc23)CC1 | 251 nM (active) | – |
| O=S(=O)(c1ccccc1Cl)N1CCN(c2nc(-c3cccs3)nc3ccccc23)CC1 | 794 nM (active) | – |
| O=S(=O)(c1ccc(Cl)cc1)N1CCN(c2nc(-c3cccc(Br)c3)nc3ccccc23)CC1 | – | -11% (inactive) |
| Nc1nc(-c2ccccc2)c(N=Nc2ccc(Cl)cc2)s1 | – | -17.6% (inactive) |
| O=S(=O)(c1ccccc1)N1CCN(c2nc(-c3ccc(F)cc3)nc3cc(Cl)ccc23)CC1 | – | 6.43% (inactive) |
| O=C(COc1ccccc1C(=O)c1cnn(-c2ccccc2)c1)Nc1ccccc1 | – | -2.58% (inactive) |
| CC1(C)CC(=O)C2=C(C1)c1c(ccc3ccccc13)NC2c1ccc(Br)o1 (stereo not given) | – | -13.8% (inactive) |

| SMILES | Potency | activity change, negative = inhibition |
| --- | --- | --- |
| S=C(NCCCc1cnc[nH]1)NCCCN(Cc1ccc(Cl)c(Cl)c1)c1ccc(Br)cn1 | 1000 nM (active) | – |
| CCC(C)NC(=O)COC(=O)c1ccccc1OCC(=O)Nc1ccc(Br)cc1 (stereo not given) | – | -9.29% (inactive) |
| CC(=O)Nc1ccc(NC(=O)COc2ccccc2C(=O)Nc2cccc(Cl)c2Cl)cc1 | – | -15.2% (inactive) |
| Cc1ccc(C)c(N2CCN(C(=O)CCC(=O)Nc3ccc4nc(N5CCOCC5)cc(C)c4c3)CC2)c1 | 14100 nM (active) | – |
| O=S(=O)(c1ccc2c(c1)OCCO2)N1CCN(c2nc(-c3cccs3)nc3ccccc23)CC1 | 141 nM (active) | – |
| O=S(=O)(c1ccc(F)cc1)N1CCN(c2nc(-c3cccc(Br)c3)nc3ccccc23)CC1 | – | -2.28% (inactive) |
| O=C(Nc1ccccc1)c1ccc(NS(=O)(=O)c2ccccc2)cc1 | – | 4.74% (inactive) |
| NS(=O)(=O)c1ccc(S(=O)(=O)N2CCN(c3nc(-c4cccs4)nc4ccccc34)CC2)cc1 | 2240 nM (active) | – |
| Cc1cc(N2CCCCC2)nc2ccc(NC(=O)C3CCC(C)CC3)cc12 (stereo not given) | 7940 nM (active) | – |
| O=[N+]([O-])c1cccc(S(=O)(=O)N2CCN(c3nc(-c4cccs4)nc4ccccc34)CC2)c1 | 1120 nM (active) | – |
| O=S(=O)(c1ccccc1C(F)(F)F)N1CCN(c2nc(-c3ccccc3)nc3ccccc23)CC1 | 1000 nM (active) | – |
| COC(=O)c1ccccc1NC(=O)c1ccc2c(c1)C(=O)N(Cc1ccccc1)C2=O | – | 8.05% (inactive) |
| N#Cc1ccccc1Sc1ccccc1C(=O)OCC(=O)NC12CC3CC(CC(C3)C1)C2 | – | -4.18% (inactive) |
| O=S(=O)(c1ccc2c(c1)OCCO2)N1CCN(c2nc(-c3ccccc3)nc3ccccc23)CC1 | 4470 nM (active) | – |
| Cc1cc(N2CCC(C)CC2)nc2ccc(NC(=O)C3CCC(C)CC3)cc12 (stereo not given) | 5010 nM (active) | – |
| Cc1cc(N2CCOCC2)nc2ccc(NC(=O)CCC3CCCC3)cc12 | 3160 nM (active) | – |
| N#Cc1ccccc1S(=O)(=O)N1CCN(c2nc(-c3cccs3)nc3ccccc23)CC1 | 1120 nM (active) | – |
| O=S(=O)(c1ccc(F)cc1)N1CCN(c2nc(-c3ccccc3)nc3cc(Cl)ccc23)CC1 | – | -14.7% (inactive) |
| O=C(CSc1nccc(-c2cccs2)n1)Nc1cccc(Cl)c1 | – | -0.194% (inactive) |
| O=C(Nc1cc(Br)ccc1O)c1cnn2c(C(F)F)cc(C3CC3)nc12 | – | 8.3% (inactive) |
